Hits are enriched below; roughly 2% of the tested compounds scored in any of these assays.
M1 ag parental: counter-screen for M1 agonists: effect in parental CHO-K1 cells. activation, % at 3 µM. hit rate 0.48% among 360,000. AID 602248, 2012. Fluo-8 calcium fluorescence; scaled to maximal ATP response, vehicle zero; in the data active = activation above about 15%;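 note: untransfected CHO-K1 host cells lacking M1 receptor as counterscreen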
M4 ag: human M4 muscarinic receptor agonists, primary screen, CHO-K1 cells, Fluo-8 calcium fluorescence; activation, % at 3 µM; AID 624127, 2012; CHO-K1 hM4/Gqi5; vehicle 0%, full acetylcholine response 100%; Muscarinic acetylcholine receptor M4 (Homo sapiens), P08173; hit rate 0.14% among 360,000;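 active = activation above the run mean over all test wells plus 3 SD, cut at about 32% in these data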;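 note: peak over basal fluorescence ratio per well then scaled between controls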
Target sequence (P08173 whole entry, looked up): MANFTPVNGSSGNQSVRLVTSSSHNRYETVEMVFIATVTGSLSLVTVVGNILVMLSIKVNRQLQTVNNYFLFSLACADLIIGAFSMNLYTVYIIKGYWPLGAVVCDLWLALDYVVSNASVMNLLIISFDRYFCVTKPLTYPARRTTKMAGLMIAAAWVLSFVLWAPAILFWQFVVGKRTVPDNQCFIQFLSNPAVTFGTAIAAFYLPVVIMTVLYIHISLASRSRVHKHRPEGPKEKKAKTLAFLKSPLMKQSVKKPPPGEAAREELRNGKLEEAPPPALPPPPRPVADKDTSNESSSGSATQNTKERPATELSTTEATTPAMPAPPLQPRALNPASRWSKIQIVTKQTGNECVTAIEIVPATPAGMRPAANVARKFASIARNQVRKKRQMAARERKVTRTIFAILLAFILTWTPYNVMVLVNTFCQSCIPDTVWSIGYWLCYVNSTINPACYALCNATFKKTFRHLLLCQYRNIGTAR
CHO-K1 Ca antag: M1 antagonist counterscreen hit in parental CHO-K1 cells | ATP-induced calcium, Fluo-8 fluorescence | inhibition, % at 3 µM | hit rate 0.6% among 360,000 | AID 602250;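 active = inhibition above a per-plate cutoff, the plate's mean sample inhibition plus 3 SD, cut at about 24% in these data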
M4 PAM: human M4 muscarinic receptor positive allosteric modulators, primary screen, CHO-K1 cells, Fluo-8 calcium fluorescence; Muscarinic acetylcholine receptor M4 (Homo sapiens), P08173; CHO-K1 hM4/Gqi5, ACh EC20; 0% = ACh EC20, 100% = maximal ACh; activation, % at 3 µM; hit rate 0.4% among 360,000;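 active = activation above its plate's cutoff, the mean activation of sample wells plus 3 SD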
M1 PAM parental: nonselective calcium activators in parental CHO-K1 cells, primary screen, counter-screen for M1 PAM project, cell-based, Fluo-8 calcium fluorescence, full deck, 1536-well | ATP EC20; 0% at ATP EC20, 100% at ATP max | activation, % at 3 µM | AID 602247, 2012 | hit rate 0.02% among 360,000;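 active = activation above the run cutoff, the mean activation of all test compounds plus 3 SD, cut at about 40% in these data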;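 note: peak over basal fluorescence ratio in a 140 s read after ATP addition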
CHRM4 antagonist: human M4 muscarinic receptor antagonists, primary screen, CHO cells, Fluo-8 calcium fluorescence; hit rate 0.73% among 360,000; inhibition, % at 3 µM; CHO-hM4 cells, ACh EC80;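 active = inhibition above its plate's cutoff, the mean inhibition of sample wells plus 3 SD, cut at about 27% in these data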
Numbers stand for hits; - = inactive; . = not tested or not shown.

SMILES | M1 ag parental | M4 ag | CHO-K1 Ca antag | M4 PAM | M1 PAM parental | CHRM4 antagonist
Cc1cc(NC(=O)c2cccc([N+](=O)[O-])c2)no1 | - | - | - | - | - | -
O=C(Cc1ccc(NC2=NC3CS(=O)(=O)CC3S2)cc1)NCc1ccccc1Cl (centres undefined) | - | - | - | 16 | - | -
CCOc1ccccc1CN1CCN(CCCn2cccn2)CC1CCO (centres undefined) | - | - | - | - | - | -
O=C(NCc1ccccc1)c1ccc(NC(=O)C2CCCO2)cc1 (centres undefined) | - | - | - | - | - | -
O=C(Nc1ccc2cn[nH]c2c1)c1c(Cl)cccc1Cl | - | - | - | - | - | -
CCn1nc(C)c(CN2CCC(C(=O)Nc3cccc(-c4cccc(F)c4)c3)CC2)c1C | - | - | - | - | - | -
O=C1CC(NNc2nc3ccccc3s2)C(=O)N1c1ccccc1 (centres undefined) | - | - | - | - | - | -
CNC(=O)C1CCC(=O)N1Cc1ccc(C)cc1 (centres undefined) | - | - | - | - | - | -
CCN1CCCC1CN(Cc1cc2c(C)cc(C)cc2[nH]c1=O)C(=O)NC1CCCCC1 (centres undefined) | - | - | - | - | - | 36
O=[N+]([O-])c1ccc(S(=O)Cc2ccccc2)c([N+](=O)[O-])c1 (centres undefined) | - | - | - | - | - | 76.8
CCOc1ccc(NC(=O)Cn2sc3nc(C)cc(C)c3c2=O)cc1 | - | - | - | - | - | 55
CN1C2CC(OC(=O)C(CO)c3ccccc3)CC1C1OC12 (centres undefined) | . | - | . | - | . | 99
COc1cc(NC(=O)c2ccno2)cc(C(=O)Nc2cccc(C(F)(F)F)c2)c1 | 17 | - | - | - | - | -
Cc1csc2ncnc(N3CCN(C(=S)Nc4ccc(C(F)(F)F)cc4)CC3)c12 | - | - | - | - | - | -
CCOC(=O)C1CCN(C(C)=C2C(=O)c3ccccc3C2=O)CC1 | - | - | - | 17 | - | -
Nc1nc(Nc2cccc(F)c2)nc(NCCO)c1[N+](=O)[O-] | 15 | - | - | - | - | -
O=[N+]([O-])c1cccc(/C=N/n2cnnc2)c1 | - | - | - | 20 | - | -
CCCCc1cc(=O)oc2cc(C)cc(OCC(=O)Nc3ccccn3)c12 | - | - | - | - | - | -
CCOC(=O)Nc1ccc(S(=O)(=O)NC2CCCCC2)cc1 | - | - | - | - | - | -
Cc1ccccc1OCC(O)Cn1c(=N)n(Cc2ccccc2)c2ccccc21 (centres undefined) | - | - | - | - | - | 27
O=[N+]([O-])c1cccc2c3c([nH]c12)CCCC3 | - | - | - | - | - | -
CC(NCc1ccc2c(c1)OCO2)C(=O)N1CCc2ccccc21 (centres undefined) | - | - | - | 23 | - | -
CC(=O)Nc1nc(=S)n(-c2ccccc2)[nH]1 | - | - | - | - | - | -
C[C@H]1CN(S(=O)C(C)(C)C)[C@@H](CCO)/C1=C\c1ccccc1 (some centres undefined) | - | - | - | - | - | -
Cc1ccccc1CN1CCN(S(=O)(=O)c2cccs2)CC1 | - | - | - | - | - | -
SMILES | M1 ag parental | M4 ag | CHO-K1 Ca antag | M4 PAM | M1 PAM parental | CHRM4 antagonist
O=C(NC1CC1)C1CC(=O)N(c2ccc(F)cc2)C1 (centres undefined) | - | - | - | - | - | -
O=C(Nc1ccncc1)c1cc2ccccc2cc1O | 16 | - | - | - | - | -
O=C(OCc1nnc(-c2ccccc2)o1)c1ccc2ccccc2n1 | - | - | 29.5 | - | - | -
CCNC(=O)C1CC(=O)N(CCCc2ccccc2)C(=Nc2ccccc2)S1 (centres undefined) | 19.5 | - | - | - | - | -
CC(C)(C)c1nnc(SCC(=O)Nc2ccc(N3CCCCC3)cc2)n1N | - | - | - | - | - | -
CC1CCN(S(=O)(=O)c2cccc(C(=O)Oc3ccc([N+](=O)[O-])cc3)c2)CC1 | - | - | - | 30.4 | - | -
Cc1cccc(Nc2nc(NCC3CCCO3)nc(N)c2[N+](=O)[O-])c1 (centres undefined) | - | - | - | 24 | - | -
Cc1cc(C(=O)CSc2nc3ccccc3[nH]2)c(C)n1C | - | - | - | - | - | -
CC1=C(C(=O)N(C(C)C)C(C)C)CC(CC(=O)NCc2ccco2)C(=O)N1CCCN1CCCC1=O (centres undefined) | - | - | - | - | - | -
CN(C)CCNc1nc(-c2ccccc2CO)c2sccc2n1 | - | - | - | - | - | -
COc1cc(-c2cc(C(=O)Nc3ccccc3N3CCOCC3)c3ccccc3n2)cc(OC)c1OC | - | - | - | - | - | -
CCCN(CCC)S(=O)(=O)c1cccc(-c2csc(C)n2)c1 | 22 | - | - | - | - | -
Cc1ccc(NC(Cc2cc(C)no2)c2ccccc2)cc1 (centres undefined) | - | - | - | - | 46 | -
CC(C)Oc1ccc(C2C(C#N)=C(N)Oc3c2oc(CO)cc3=O)cc1 (centres undefined) | 15 | - | - | - | - | -
c1ccc2c(c1)nc1n2CCC1 | - | - | - | - | - | -
CCOC(=O)[C@H]1[C@H]2COc3ccc(OC)cc3[C@@H]2N2C(=O)c3ccccc3NC(=O)[C@@]12C | - | - | - | - | - | -
Cc1ccc(C)c(C(C)NC(=S)NCc2ccc(F)cc2)c1 (centres undefined) | 17 | - | - | - | - | -
CC(=O)N1CCN(C(=O)c2cccc(S(=O)(=O)NCc3ccccc3)c2)CC1 | - | - | - | - | - | -
COc1ccc(NC2c3ccccc3C(=O)N2c2ccccn2)cc1Cl (centres undefined) | - | - | - | - | - | 79
Cn1c(SCC(=O)Nc2ccc3nc(SCC(=O)N4CCCC4)sc3c2)nnc1-c1ccc(N)cc1 | - | - | 31.5 | - | - | -
Cc1ccccc1NC(=O)C1CCCN(S(=O)(=O)c2ccc3c(c2)C(C)(C)C(=O)N3C)C1 (centres undefined) | - | - | 29.7 | - | - | -
Cc1ccc(OCCN2CCN(c3ncnc4sc(C)c(C)c34)CC2)cc1 | - | - | - | - | - | -
COC(=O)[C@@]1(Sc2ccc(C)cc2)CC(=O)N(c2ccccc2)[C@@H]1c1ccccc1 | - | - | - | - | - | 40
Cc1ccc(CN2CCN(/N=C\c3cccc([N+](=O)[O-])c3)CC2)cc1 | - | - | - | - | - | -
CN(C)CCCNc1nc2sc3c(c2c(=O)n1CCc1ccccc1)CCCCC3 | - | - | - | - | - | -
COc1cccc(-n2c(=O)c3sccc3n(CC(=O)NCC3CCCO3)c2=O)c1 (centres undefined) | - | - | - | - | - | -
NC1=NC(=O)S/C1=C\c1ccc(F)cc1 | - | - | - | - | - | -
CC1CN(c2ccccc2)NC1=O (centres undefined) | - | - | - | - | - | -
